Bioassay records from PubChem.
In the library only some 4.7% were active in any assay of this set; here they are far more common.
DRD3 agonist = qHTS of D3 Dopamine Receptor Agonist: qHTS. D(3) dopamine receptor (Homo sapiens), P35462. D3R DiscoveRx beta-arrestin cells, luminescence, 90 min. max activation, %. 410,000 tested, 0.58% active. AID 652048, 2013; in the data active = max activation above about 30%; also: 0% is about no effect
Target sequence (P35462 whole entry, looked up): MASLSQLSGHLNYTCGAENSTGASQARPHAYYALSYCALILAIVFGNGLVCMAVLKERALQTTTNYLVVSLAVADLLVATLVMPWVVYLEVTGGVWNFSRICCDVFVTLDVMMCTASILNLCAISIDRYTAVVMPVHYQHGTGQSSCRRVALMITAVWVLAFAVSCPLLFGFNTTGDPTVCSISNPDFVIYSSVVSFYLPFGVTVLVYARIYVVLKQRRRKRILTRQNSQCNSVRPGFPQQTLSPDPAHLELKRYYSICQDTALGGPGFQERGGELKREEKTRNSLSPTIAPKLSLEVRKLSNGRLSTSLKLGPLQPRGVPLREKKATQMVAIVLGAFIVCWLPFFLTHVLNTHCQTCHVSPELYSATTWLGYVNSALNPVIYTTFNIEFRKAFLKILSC
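Agonist-mode cell screen: cells plated at 1500/well and incubated overnight at 37 °C, then exposed to library compounds for 90 min at 37 °C. Detection reagent was added for 30–60 min at room temperature, and luminescence was read.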
TGFb SMAD3 inh = qHTS for Inhibitors of TGF-b | 410,000 tested, 1.2% active | HepG2 CAGA-GFP TGF-b/SMAD3 reporter, GFP fluorescence, 18 h; TGF-beta stimulated, 500 pg/mL final | Potency, µM (doses to about 46.1 µM), inactives show at the highest dose activity, negative = inhibition, most hits filed as inhibitors; also: potency is read from the fitted curve at half-maximal effect; % is scaled to controls: 0 for no effect and ±100 for the full control effect; nearly all actives have a fitted effect of over 65% in size
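Cell-based qHTS in HEPG2 carrying a CAGA-GFP Smad reporter; compounds added before 500 pg/mL final TGF-beta, 18 h incubation at 37 degrees C, GFP fluorescence quantified per cell by imaging cytometry.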
D3 antag = qHTS of D3 Dopamine Receptor Antagonist: qHTS; max response, negative = inhibition, %; 360,000 tested, 2.5% active; D3R cells, DiscoveRx beta-arrestin luminescence, antagonist mode; active compounds read low; in the data active = max response below about -50%; inconclusive = no clear call, values can overlap the other calls; also: % is scaled to controls: 0 for no effect and ±100 for the full control effect
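Cells expressing the human receptor were seeded at 1500 cells/well, incubated overnight at 37 degrees C in 5% CO2, then exposed to library compounds with dopamine controls for 90 minutes at 37 degrees C before luminescent detection.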
ATXN2 expr inh = Primary qHTS for Inhibitors of ATXN expression; HEK-293 ATXN2-luciferase reporter, luminescence, 24 h; Potency, µM (doses to about 57 µM), for the others: top-dose activity change, negative = inhibition, most hits filed as inhibitors; 360,000 tested, 0.72% active; also: potency is read from the fitted curve at half-maximal effect; % is scaled to controls: 0 for no effect and ±100 for the full control effect; nearly all actives have a fitted effect of over 55% in size
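ATXN2-luciferase reporter cells (luciferase flanked by upstream and downstream ATXN2 gene portions) were treated 24 h at 37 °C with compounds at up to 57 uM. SteadyGlo luminescence gave expression; GF-AFC fluorescence gave viability.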
HepG2 tox = qHTS for Inhibitors of TGF-b: Cytotox Counterscreen | HepG2 CAGA-GFP viability, ATP luminescence, 18 h | Potency, µM (titrated, usually from 46.1 µM), inactives show top-dose activity change, negative = cytotoxicity, most hits filed as cytotoxic | 410,000 tested, 0.76% active; also: potency is read from the fitted curve at half-maximal effect
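HepG2 CAGA-GFP cells (1000/well, DMEM with 1% FBS) received compound, then TGF-beta at 500 pg/mL final, and were incubated 18 hours at 37 degrees C. Viability was read by CellTiter-Glo luminescence. Media-only wells were set as complete cell-killing and DMSO as no toxicity.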
S2 tox = Viability Counterscreen for Primary qHTS for Inhibitors of ATXN expression; S2 cells (HEK-293 line with an ATXN2-luciferase reporter) viability, CellTiter-Fluor protease fluorescence, 24 h; 400,000 tested, 0.49% active; Potency, µM (series often up to 56.7 µM), hits mostly cytotoxic; AID 651635, 2014; also: potency is read from the fitted curve at half-maximal effect; nearly all actives have a fitted effect of over 40% in size
* = called active by the depositor; ! = repeats disagree; [ ] = remark or other dose. Unless noted, calls follow the shape of the dose curve; as a rule, active = well fitted curve in the direction sought with a large enough effect; inconclusive = small, poorly fitted or top-dose-only effect, or another doubt; inactive = no such curve, though single readings can be large; an effect the other way counts as inactive or inconclusive.

`Clc1ccc2nc(CN3CCCCCC3)cn2c1` gave DRD3 agonist -5, TGFb SMAD3 inh -3%, D3 antag -85*, ATXN2 expr inh 3%, HepG2 tox -9% and S2 tox inactive.
CCNC(=O)NC1c2ccccc2CSc2ccccc21 (configuration not stated) was read as DRD3 agonist -10, TGFb SMAD3 inh -12%, D3 antag 7, ATXN2 expr inh 2%, HepG2 tox 6% and S2 tox inactive.
Screening CCN(CC)CC#CCC(C)(c1ccccc1)c1ccccc1 returned DRD3 agonist -54, TGFb SMAD3 inh inconclusive, D3 antag -55*, ATXN2 expr inh inconclusive, HepG2 tox -36% and S2 tox inconclusive.
Screening CCOc1ccc(NC(=S)N=Nc2c(O)[nH]c3ccccc23)cc1 returned DRD3 agonist 10, TGFb SMAD3 inh 7.9µM*, D3 antag -12, ATXN2 expr inh -32%, HepG2 tox 8.9µM* and S2 tox inconclusive.
`O=C(C[N+]1(CCO)CCOCC1)c1cccs1` gave TGFb SMAD3 inh -1% and HepG2 tox -1%.
For O=C(CCCc1ccccc1)c1ccccc1 the results were DRD3 agonist 3, TGFb SMAD3 inh 8%, D3 antag -3, ATXN2 expr inh 68%, HepG2 tox 3% and S2 tox inconclusive.
`Cc1nc2ccccn2c(=O)c1CCN1CCC(C(=O)c2ccc(F)cc2)CC1` gave DRD3 agonist -95, TGFb SMAD3 inh -13%, D3 antag -112*, ATXN2 expr inh -14%, HepG2 tox -11% and S2 tox inactive.
For O=C(NN1C(=O)/C(=C/c2ccc(O)c(O)c2)SC1=S)c1ccccc1 the results were DRD3 agonist 11, TGFb SMAD3 inh -26%, D3 antag -63*, ATXN2 expr inh -36%, HepG2 tox -19% and S2 tox inconclusive.
O=C(C#Cc1ccccc1)c1ccc([N+](=O)[O-])cc1 was read as DRD3 agonist -18, TGFb SMAD3 inh inconclusive, D3 antag -72*, ATXN2 expr inh inconclusive and HepG2 tox 39%.
For CCOC(=O)c1ccc(NS(=O)(=O)c2ccc3c(c2)OCCO3)cc1 the results were DRD3 agonist -10, TGFb SMAD3 inh inconclusive, ATXN2 expr inh -7%, HepG2 tox -19% and S2 tox inactive.
`Nc1c(C(=O)NCc2ccco2)c2nc3ccccc3nc2n1CCc1ccccc1` gave DRD3 agonist 6, TGFb SMAD3 inh inconclusive, D3 antag 44, HepG2 tox -85% and S2 tox inactive.
For CCc1cc2c(cc3c(=O)n(CCCC(=O)NCc4cccc(Br)c4)ncn32)s1 the results were DRD3 agonist 0, TGFb SMAD3 inh -48% and HepG2 tox 4%.
CC1(C)Cc2c(sc3nc[nH]c(=O)c23)CO1 was read as DRD3 agonist -6, TGFb SMAD3 inh -1%, D3 antag -6, ATXN2 expr inh -16%, HepG2 tox -2% and S2 tox inactive.
Cc1cc(NC(=O)c2cccc(S(=O)(=O)N3CCCCCC3)c2)n(-c2ccccn2)n1 was read as DRD3 agonist -7, TGFb SMAD3 inh -5%, D3 antag -55*, ATXN2 expr inh 0%, HepG2 tox -11% and S2 tox inactive.
`CCc1c(C)c2ccc(OCC(=O)OC(C)C)c(C)c2oc1=O` gave DRD3 agonist 41*, TGFb SMAD3 inh 6%, D3 antag 56, ATXN2 expr inh 26%, HepG2 tox 0% and S2 tox inactive.
For CCCS(=O)(=O)N1CCN(Cc2ccccc2OCC)CC1 the results were DRD3 agonist -5, TGFb SMAD3 inh -2%, D3 antag inconclusive, ATXN2 expr inh -2%, HepG2 tox -5% and S2 tox inactive.
For O=C(CN1C(=O)c2ccccc2S1(=O)=O)Nc1ncc(Cl)cc1Cl the results were DRD3 agonist -3, TGFb SMAD3 inh 18%, D3 antag inconclusive, ATXN2 expr inh 5µM*, HepG2 tox 3% and S2 tox inactive.
